The target in assay [1] is Aryl hydrocarbon receptor (Homo sapiens) (UniProt P35869). Description: ATG_Ahr_CIS: Attagene CIS-FACTORIAL HepG2 Assay for human Aryl Hydrocarbon Receptor (Ahr) (AID 2282930). The settings on record: HepG2 AhR cis-factorial reporter transcription; actives raise or lower the signal. A digest of the protocol:
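HepG2 cells transiently transfected with cis-element-driven multiplexed reporter units; endogenous AhR activity read as reporter mRNA 24 h after dosing, via RT-PCR, 6-FAM labelling, HpaI digestion and capillary electrophoresis. Bidirectional fit relative to DMSO.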

Assay [2] is described as follows: ATG_AP_1_CIS: Attagene CIS-FACTORIAL HepG2 Assay for human Activator Protein 1 (AP-1) (AID 2282931). The settings on record: HepG2 Attagene cis-factorial AP-1 reporter mRNA; actives raise or lower the signal. A digest of the protocol: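 Transient MRTU transfection of HepG2 → 24 h chemical treatment → RNA isolation, RT-PCR, 6-FAM labelling, HpaI digest → capillary electrophoresis. Fit: bidirectional, DMSO negative control.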

A short description of assay [3]: ATG_AP_2_CIS: Attagene CIS-FACTORIAL HepG2 Assay for human Activator Protein 2 (AP-2) (AID 2282932). The following applies: HepG2 AP-2 cis-reporter, Attagene transcription factor profiling; actives raise or lower the signal. A digest of the protocol: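 Multiplexed mRNA reporter assay in HepG2: cis-regulated units report endogenous factor activity after 24 h treatment. Fluorescence from capillary electrophoresis of RT-PCR products gives the signal, with DMSO as baseline.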

Assay [4] in a line: ATG_BRE_CIS: Attagene CIS-FACTORIAL HepG2 Assay for human Bone Morphogenetic Protein (BMP) Response Element (BRE) (AID 2282933). The following applies: HepG2 BMP response element reporter, Attagene transcription factor profiling; actives raise or lower the signal. The method, boiled down: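 Endogenous transcription factor activity read in transiently transfected HepG2 cells after 24 h chemical exposure. Bidirectional curve fitting against DMSO; readout is reporter transcript level by RT-PCR with capillary electrophoresis of labelled products.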

The target of assay [5] is Transcription factor E2F1 (Homo sapiens) (UniProt Q01094). Nature of the assay: ATG_E2F_CIS: Attagene CIS-FACTORIAL HepG2 Assay for human E2F Transcription Factor 1 (AID 2282935). The following applies: HepG2 Attagene cis-reporter, E2F reporter RNA transcripts; actives raise or lower the signal. A digest of the protocol: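 Measures reporter transcript levels via RT-PCR with capillary electrophoresis detection in HepG2 cells harboring cis-regulated reporter units; 24 h post-dose; bidirectional curve fitting with DMSO as baseline.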
Chain of Transcription factor E2F1 (Homo sapiens) (Q01094 whole entry, looked up): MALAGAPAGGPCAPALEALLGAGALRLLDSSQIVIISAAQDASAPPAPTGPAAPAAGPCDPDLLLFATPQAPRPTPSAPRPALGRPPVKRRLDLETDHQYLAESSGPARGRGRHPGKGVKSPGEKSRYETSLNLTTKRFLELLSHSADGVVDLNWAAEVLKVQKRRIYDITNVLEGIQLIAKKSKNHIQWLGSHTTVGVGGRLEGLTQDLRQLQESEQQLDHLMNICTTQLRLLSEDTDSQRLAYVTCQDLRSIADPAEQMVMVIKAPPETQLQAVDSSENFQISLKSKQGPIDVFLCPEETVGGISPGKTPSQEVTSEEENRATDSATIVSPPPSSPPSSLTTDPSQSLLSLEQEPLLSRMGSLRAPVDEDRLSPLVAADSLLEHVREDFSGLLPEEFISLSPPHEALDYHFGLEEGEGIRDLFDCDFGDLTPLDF

Assay [6] in a line: ATG_E_Box_CIS: Attagene CIS-FACTORIAL HepG2 Assay for human Enhancer Box (E-box) (AID 2282936). The following applies: HepG2 E-box cis-reporter transcription, actives raise or lower the signal. The method, boiled down: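 First, HepG2 cells receive multiple cis-regulated reporter constructs by transient transfection. Next, chemicals are applied for 24 h. Finally, reporter mRNA is quantified via RT-PCR and capillary electrophoresis, with DMSO as baseline.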

A short description of assay [7]: ATG_M_61_CIS: Attagene CIS-FACTORIAL HepG2 Assay for M61 Transcription Factor (Internal Marker) (AID 2282937). The following applies: HepG2 Attagene CIS-FACTORIAL M61 internal marker reporter; actives raise or lower the signal. A digest of the protocol:
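Human liver HepG2, transient MRTU transfection (cis promoter elements), 24 h compound. Total RNA → oligo(dT) RT → PCR → FAM label → HpaI → CE. Internal background marker; bidirectional fitting, DMSO = baseline.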

Assay [8] is described as follows: ATG_EGR_CIS: Attagene CIS-FACTORIAL HepG2 Assay for human Early Growth Response 1 (EGR1) (AID 2282938). The following applies: HepG2 Attagene CIS-FACTORIAL EGR reporter mRNA; actives raise or lower the signal. A digest of the protocol: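 Transient transfection of human HepG2 with multiple cis-regulated reporter units, chemical exposure 24 h, total RNA isolated. Reverse transcription, PCR, fluorescent labelling and capillary electrophoresis quantify reporter transcripts; activity fitted bidirectionally against DMSO.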

A short description of assay [9]: ATG_M_19_CIS: Attagene CIS-FACTORIAL HepG2 Assay for M19 Transcription Factor (Internal Marker) (AID 2282939). The settings on record: HepG2 Attagene CIS-FACTORIAL M19 internal marker reporter; actives raise or lower the signal. The method, boiled down: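 Internal marker readout, fitted in both directions against DMSO, from HepG2 cells carrying transfected cis-element reporter constructs; RT-PCR and capillary electrophoresis of reporter mRNA after 24 h exposure.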

For assay [10], the target named is Retinoic acid receptor alpha (Homo sapiens) (UniProt P10276). Description: ATG_DR5_RAR_CIS: Attagene CIS-FACTORIAL HepG2 Assay for human Retinoic Acid Receptor Alpha (RARE), DR5 submotif (AID 2282934). The following applies: HepG2 Attagene cis-factorial RARE DR5 reporter, mRNA; actives raise or lower the signal. The method, boiled down:
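HepG2 cells transiently transfected with multiplexed reporter units; DR5 cis-element drives reporter through endogenous transcription factors. After 24 h dosing, reporter mRNA quantified by RT-PCR, fluorescent labeling, HpaI digestion and capillary electrophoresis; bidirectional fitting versus DMSO.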

Our source for the AC50 and outcome values is PubChem BioAssay (EPA / NIEHS).

The structures appear in SMILES notation. Calls of active or inactive are those of the source. The calls were made as follows: active = hit-call score of the fitted dose curve at least 0.9, where 1 is the maximum; inactive = score below 0.9.

Chain of Retinoic acid receptor alpha (Homo sapiens) (P10276 whole entry, looked up): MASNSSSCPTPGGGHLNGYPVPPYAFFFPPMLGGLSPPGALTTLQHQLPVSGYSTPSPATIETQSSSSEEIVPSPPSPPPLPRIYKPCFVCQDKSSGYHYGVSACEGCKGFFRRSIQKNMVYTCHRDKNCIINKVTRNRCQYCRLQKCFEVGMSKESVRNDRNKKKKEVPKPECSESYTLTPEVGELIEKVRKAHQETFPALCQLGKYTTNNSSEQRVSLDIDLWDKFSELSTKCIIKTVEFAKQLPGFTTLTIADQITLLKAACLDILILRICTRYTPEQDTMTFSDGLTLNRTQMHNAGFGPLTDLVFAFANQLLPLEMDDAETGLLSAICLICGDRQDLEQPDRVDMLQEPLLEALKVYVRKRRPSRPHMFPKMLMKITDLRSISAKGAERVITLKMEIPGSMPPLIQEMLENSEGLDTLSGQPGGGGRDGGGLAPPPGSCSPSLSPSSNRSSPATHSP
Chain of Aryl hydrocarbon receptor (Homo sapiens) (P35869 whole entry, looked up): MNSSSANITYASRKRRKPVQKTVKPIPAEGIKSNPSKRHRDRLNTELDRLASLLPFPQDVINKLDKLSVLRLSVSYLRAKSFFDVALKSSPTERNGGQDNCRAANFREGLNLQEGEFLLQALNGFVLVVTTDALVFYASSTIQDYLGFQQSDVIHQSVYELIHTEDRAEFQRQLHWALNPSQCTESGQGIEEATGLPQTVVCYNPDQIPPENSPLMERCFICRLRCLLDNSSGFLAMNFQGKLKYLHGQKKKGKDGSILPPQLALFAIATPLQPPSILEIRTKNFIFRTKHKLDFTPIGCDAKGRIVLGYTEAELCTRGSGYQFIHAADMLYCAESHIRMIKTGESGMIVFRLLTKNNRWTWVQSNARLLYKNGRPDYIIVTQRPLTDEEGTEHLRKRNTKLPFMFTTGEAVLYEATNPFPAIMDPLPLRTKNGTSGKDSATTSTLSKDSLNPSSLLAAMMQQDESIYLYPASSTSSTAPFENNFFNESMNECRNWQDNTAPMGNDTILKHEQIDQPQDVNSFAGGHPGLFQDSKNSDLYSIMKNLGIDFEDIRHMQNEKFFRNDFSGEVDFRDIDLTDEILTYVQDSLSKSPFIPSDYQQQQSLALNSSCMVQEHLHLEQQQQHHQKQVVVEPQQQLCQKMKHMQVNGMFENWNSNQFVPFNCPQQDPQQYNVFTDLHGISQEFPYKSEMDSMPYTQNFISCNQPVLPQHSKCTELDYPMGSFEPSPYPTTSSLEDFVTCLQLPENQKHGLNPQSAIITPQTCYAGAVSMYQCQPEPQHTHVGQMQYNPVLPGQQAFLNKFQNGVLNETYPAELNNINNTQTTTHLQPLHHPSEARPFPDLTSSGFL

As for `Clc1ccc(C2(Cn3cncn3)CC(Br)CO2)c(Cl)c1` (centres undefined), the concentration at half-maximal activity (AC50) (as a rule, the concentration giving half of the maximal activity seen) in assay [1] is 27.6 µM (active); in assay [2] it was 35.5 µM (active); in [4], 99.5 µM (active). In addition, the call in assay [3], in assay [5], in assay [6], in assay [7], in assay [8] and in assay [9] was inactive.

`CCN1CCC2(CC1)COc1cc3c(cc12)N(C(=O)c1ccc(-c2ccc(-c4nnc(C)o4)cc2C)cc1)CC3`: the compound was classed as inactive in [1], in [2], in assay [3], in [4], in assay [5] and in assay [6]. Besides, the call in [7], in [8] and in assay [9] was inactive.

`CC(=O)C=C(C)C`: the outcome in [1], in [2], in assay [3], in assay [4], in assay [5] and in assay [6] was inactive. The compound was called inactive in assay [7], in assay [8] and in assay [9].

As to `C=C(C)C#N`, the outcome in [1], in [2], in [3], in [4], in assay [10] and in assay [5] was inactive. The outcome in [6], in assay [7] and in assay [9] was inactive.

With `CCCCOCCOC(C)=O`, the result in assay [1], in assay [2], in assay [3], in assay [4], in [5] and in assay [6] was inactive. Besides, the result in assay [7], in assay [8] and in assay [9] was inactive.

For `CC1(C)CCC(Cc2ccc(Cl)cc2)C1(O)Cn1cncn1` (centres undefined), the AC50 in assay [1] is 4.7 µM (active); in [2], 33.4 µM (active); in [4], 52.3 µM (active). For the same compound, the compound was called inactive in assay [3], in assay [5], in assay [6], in assay [7], in assay [8] and in [9].

For `O=c1[nH]c(=O)[nH]c(=O)[nH]1`, the result in assay [1], in assay [2], in assay [3], in assay [4], in assay [5] and in assay [6] was inactive. In addition, the result in assay [7], in assay [8] and in [9] was inactive.

Regarding `O=C(Cc1ccccc1)c1ccccc1`, the result in assay [1], in assay [2], in assay [3], in [4], in assay [10] and in assay [5] was inactive. Further, the result in [6], in assay [7] and in assay [9] was inactive.

In the case of `Cc1ccccc1N`, the call in [1], in assay [2], in [3], in assay [4], in assay [5] and in assay [6] was inactive. Further, the compound was called inactive in assay [7], in [8] and in assay [9].

Consider `CCOP(=S)(OCC)SCCS(=O)(=O)CC`, for which the outcome in [1], in assay [2], in assay [3], in [4], in assay [5] and in [6] was inactive. Also, the compound was classed as inactive in assay [7], in assay [8] and in [9].

As for `NC(=O)O`, the result in [1], in [2], in assay [3], in [4], in assay [5] and in [6] was inactive. In addition, the call in [7], in [8] and in [9] was inactive.

For the compound `c1ccc(N=NNc2ccccc2)cc1`, the results for the AC50 in [1], in assay [2] and in assay [4] were 5.92 µM (active), 80 µM (active) and 123 µM (active), respectively. The outcome in assay [3], in assay [10], in assay [5], in assay [6], in assay [7] and in assay [9] was inactive.

Turning to `CCOC(=O)Nc1cccc(OC(=O)Nc2ccccc2)c1`, the outcome in assay [1], in assay [2], in assay [3], in [4], in assay [5] and in [6] was inactive. Besides, the call in assay [7], in assay [8] and in [9] was inactive.

For `CCc1ccccc1N`, the concentration at half-maximal activity (AC50) in assay [1] is 67.2 µM (active). Besides, the outcome in assay [2], in assay [3], in [4], in assay [5], in assay [6] and in [7] was inactive. Further, the compound was classed as inactive in assay [8] and in assay [9].

Regarding `COc1ccc(OC)c(C=O)c1`, the call in [1], in assay [2], in assay [3], in [4], in assay [5] and in assay [6] was inactive. Further, the compound was classed as inactive in assay [7], in assay [8] and in [9].

As for `Cc1ccccc1C(=O)Nc1cccc(OC(C)C)c1`, the result in [1], in assay [2], in assay [3], in assay [4], in [5] and in assay [6] was inactive. Further, the result in assay [7], in assay [8] and in [9] was inactive.

With `Clc1nc(Cl)nc(Cl)n1`, the concentration at half-maximal activity (AC50) in [1] was 69 µM (active). In addition, the call in assay [2], in assay [3], in assay [4], in assay [5], in [6] and in [7] was inactive. Further, the compound was called inactive in assay [8] and in assay [9].

As for `CCOC(=O)CP(=O)(OCC)OCC`, the outcome in assay [1], in assay [2], in assay [3], in [4], in assay [5] and in assay [6] was inactive. Also, the call in assay [7], in assay [8] and in assay [9] was inactive.

Take `COS(=O)(=O)c1ccc(C)cc1`: the call in assay [1], in assay [2], in [3], in [4], in [5] and in [6] was inactive. Moreover, the call in [7], in assay [8] and in assay [9] was inactive.

Consider `CN(C)P(=O)(N(C)C)N(C)C`, for which the compound was called inactive in assay [1], in assay [2], in assay [3], in [4], in assay [5] and in assay [6]. The compound was called inactive in [7], in assay [8] and in assay [9].

Turning to `C(=NC1CCCCC1)=NC1CCCCC1`, the compound was classed as inactive in assay [1], in [2], in assay [3], in assay [10], in assay [5] and in assay [7]. The outcome in assay [9] was inactive. The concentration at half-maximal activity (AC50) in assay [4] is 2.69 µM (active); in [6], 33.4 µM (active).

`CC(=O)C(Cl)C(=O)N(C)C` (centres undefined): the outcome in [1], in [2], in assay [3], in assay [4], in assay [5] and in [6] was inactive. Further, the call in assay [7], in assay [8] and in assay [9] was inactive.

Turning to `COc1ccc(C=O)cc1`, the compound was called inactive in assay [1], in [2], in assay [3], in assay [4], in assay [5] and in [6]. Moreover, the call in assay [7], in assay [8] and in [9] was inactive.

As to `NC(=S)Nc1ccccc1`, the compound was called inactive in assay [1], in [2], in assay [3], in assay [4], in assay [5] and in [6]. For the same compound, the call in assay [7], in assay [8] and in [9] was inactive.

For the compound `CCNc1nc(NC(C)(C)C)nc(SC)n1`, the outcome in [1], in assay [3], in assay [4], in assay [10], in assay [5] and in assay [7] was inactive. Also, in [9], the result was inactive. For the same compound, the results for the AC50 in [2] and in [6] were 152 µM (active) and 160 µM (active), respectively.

For the compound `O=C(OC1CCCCC1)c1ccccc1C(=O)OC1CCCCC1`, the AC50 in assay [1] is 17.4 µM (active); in assay [2] it was 38.1 µM (active); in [4], 67.5 µM (active); in [5], 187 µM (active). The result in assay [3], in assay [10], in assay [6], in [7] and in [9] was inactive.
